{"source": "the supplement of paper PMC11060735", "note": "Among all 1,800 compounds or so, about 50 (3%) showed activity. Many of the other results were omitted from the sample, so actives are more common in it than they were. A number with no mark means an inactive call."}
{"test_system": "mouse p16Ink4a+/- lung fibroblasts (INKBRITE, bleomycin-injured)", "assay": "percentage of GFP+ (p16Ink4a+) fibroblasts among all cells in well; higher = less depletion of p16Ink4a+ cells, active = 20 or less", "conditions": "1 µM; 3 days"}
{"smiles": "O=C(O)CCCc1c[nH]c2ccccc12", "note": "[3-Indolebutyric Acid]", "percentage of GFP+": "48.2%"}
{"smiles": "COc1ccc(-c2nc(N3CCOCC3)c3sc(CN(C)c4ncc(C(=O)NO)cn4)cc3n2)cn1", "note": "[Fimepinostat]", "percentage of GFP+": "3.62% (active)"}
{"smiles": "CC(C)c1ccccc1Cc1cc(C(=O)Nc2ccc(S(=O)(=O)c3ccccc3C(C)(C)C)cc2)c(O)c(O)c1O", "percentage of GFP+": "16.4% (active)"}
{"smiles": "COc1ccc2c(c1)c(C1=C(c3c[nH]c4ccccc34)C(=O)NC1=O)cn2CCCN(C)C", "percentage of GFP+": "60.7%"}
{"smiles": "N#CC1(c2ccc(NC(=O)c3cccnc3NCc3ccncc3)cc2)CCCC1", "note": "[Apatinib]", "percentage of GFP+": "28%"}
{"smiles": "O=C(/C=C/c1cccc(S(=O)(=O)Nc2ccccc2)c1)NO", "note": "[Belinostat]", "percentage of GFP+": "15.9% (active)"}
{"smiles": "COC1=C(OC)C(=O)C(CCCCCCCCCCO)=C(C)C1=O", "note": "[Idebenone]", "percentage of GFP+": "43.7%"}
{"smiles": "Cn1c(=O)c2nc[nH]c2n(C)c1=O", "note": "[Aminophylline, Theophylline]", "percentage of GFP+": "44.7%"}
{"smiles": "C=C(c1ccc(C(=O)O)cc1)c1cc2c(cc1C)C(C)(C)CCC2(C)C", "note": "[Bexarotene]", "percentage of GFP+": "46%"}
{"smiles": "CCCOc1ccc(C(=O)OCCN(CC)CC)cc1N", "note": "[Proparacaine]", "percentage of GFP+": "37.1%"}
{"smiles": "COC(=O)c1ccc2c(/C(=N/c3ccc(N(C)C(=O)CN4CCN(C)CC4)cc3)c3ccccc3)c(O)[nH]c2c1", "note": "[Nintedanib]", "percentage of GFP+": "25.4%"}
{"smiles": "Cn1cc(/C=C/C(=O)c2cccc(F)c2)cc1/C=C/C(=O)NO", "percentage of GFP+": "54%"}
{"smiles": "CCCSc1nc(N[C@@H]2C[C@H]2c2ccc(F)c(F)c2)c2nnn([C@@H]3C[C@H](OCCO)[C@@H](O)[C@H]3O)c2n1", "note": "[Ticagrelor]", "percentage of GFP+": "30.8%"}
{"smiles": "CC(=O)N1CCN(CCOc2ccc(C3CCN(C4=Nn5c(nnc5C(F)(F)F)CC4)CC3)cc2)CC1", "percentage of GFP+": "43.8%"}
{"smiles": "CCCCCCCCCC(=O)N[C@@H](Cc1c[nH]c2ccccc12)C(=O)N[C@H](CC(N)=O)C(=O)N[C@@H](CC(=O)O)C(=O)N[C@@H]1C(=O)NCC(=O)N[C@H](CCCN)C(=O)N[C@@H](CC(=O)O)C(=O)N[C@@H](C)C(=O)N[C@@H](CC(=O)O)C(=O)NCC(=O)N[C@H](CO)C(=O)N[C@@H]([C@@H](C)CC(=O)O)C(=O)N[C@@H](CC(=O)c2ccccc2N)C(=O)O[C@@H]1C", "note": "[Daptomycin]", "percentage of GFP+": "37.2%"}
{"smiles": "CC(C)n1c(/C=C/[C@@H](O)C[C@@H](O)CC(=O)O)c(-c2ccc(F)cc2)c2ccccc21", "note": "[Fluvastatin]", "percentage of GFP+": "19.7% (active)"}
{"smiles": "Nc1cccc2c1CN(C1CCC(=O)NC1=O)C2=O", "note": "(configuration not stated) [Lenalidomide]", "percentage of GFP+": "46%"}
{"smiles": "CCC[C@H](NC(=O)/C(C#N)=C/c1cccc(Br)n1)c1ccccc1", "note": "[Degrasyn]", "percentage of GFP+": "13.1% (active)"}
{"smiles": "CC(=O)Oc1cc2c(s1)CCN(C(C(=O)C1CC1)c1ccccc1F)C2", "note": "(configuration not stated) [Prasugrel]", "percentage of GFP+": "49.3%"}
{"smiles": "Cc1c(-c2ccc(O)cc2)n(Cc2ccc(OCCN3CCCCCC3)cc2)c2ccc(O)cc12", "note": "[Bazedoxifene]", "percentage of GFP+": "47.1%"}
{"smiles": "C[C@@H]1CN(CC(=O)Nc2ccc3c(c2)Cc2cccc(-c4cc(=O)cc(N5CCOCC5)o4)c2S3)C[C@H](C)O1", "percentage of GFP+": "44.7%"}
{"smiles": "OC[C@H]1O[C@@H](n2cnc3c(O)ncnc32)[C@H](O)[C@@H]1O", "note": "[Inosine]", "percentage of GFP+": "47.7%"}
{"smiles": "CN[C@@H](C)C(=O)N[C@H](C(=O)N1CCC[C@H]1C(=O)Nc1snnc1-c1ccccc1)C1CCCCC1", "percentage of GFP+": "21.9%"}
{"smiles": "CCCCOc1ccc(C(=O)CCN2CCCCC2)cc1", "note": "[Dyclonine]", "percentage of GFP+": "47.1%"}
{"smiles": "COC(=O)[C@H](c1ccccc1Cl)N1CCc2sccc2C1", "note": "[Clopidogrel]", "percentage of GFP+": "36.5%"}
{"smiles": "CC(C)(C#N)c1cc(Cn2cncn2)cc(C(C)(C)C#N)c1", "note": "[Anastrozole]", "percentage of GFP+": "45.5%"}
{"smiles": "CCN(Cc1ccncc1)C(=O)C(CO)c1ccccc1", "note": "(configuration not stated) [Tropicamide]", "percentage of GFP+": "49.3%"}
{"smiles": "Cc1cc(C#N)cc(C)c1Oc1nc(Nc2ccc(C#N)cc2)nc(N)c1Br", "note": "[Etravirine]", "percentage of GFP+": "35%"}
{"smiles": "Cc1cnc(NC(=O)Nc2cc(Br)c(C)cc2OC[C@@H]2CNCCO2)cn1", "percentage of GFP+": "28.6%"}
{"smiles": "COc1ccc(-c2ccc3ncc4c(c3c2)n(-c2ccc(N3CCNCC3)c(C(F)(F)F)c2)c(=O)n4C)cn1", "percentage of GFP+": "10.6% (active)"}
{"smiles": "CC/C(=C(\\c1ccccc1)c1ccc(OCCN(C)C)cc1)c1ccccc1", "note": "[Tamoxifen]", "percentage of GFP+": "34.9%"}
{"smiles": "CC(C)CN(C[C@@H](O)[C@H](Cc1ccccc1)NC(=O)O[C@H]1CO[C@H]2OCC[C@H]21)S(=O)(=O)c1ccc(N)cc1", "note": "[Darunavir]", "percentage of GFP+": "45.7%"}
{"smiles": "COC[C@H](NC(=O)c1cnc(C)s1)C(=O)N[C@@H](COC)C(=O)N[C@@H](Cc1ccccc1)C(=O)C1(C)CO1", "note": "(some centres not stated) [Oprozomib]", "percentage of GFP+": "5.21% (active)"}
{"smiles": "CC(C)C[C@@H](C=O)NC(=O)[C@H](CC(C)C)NC(=O)[C@H](CC(C)C)NC(=O)OCc1ccccc1", "percentage of GFP+": "7.69% (active)"}
{"smiles": "COc1ccc(C[C@H](NC(=O)[C@H](C)NC(=O)CN2CCOCC2)C(=O)N[C@@H](Cc2ccccc2)C(=O)[C@]2(C)CO2)cc1", "percentage of GFP+": "11.6% (active)"}
{"smiles": "CC(C)C1CCC(C(=O)N[C@H](Cc2ccccc2)C(=O)O)CC1", "note": "(some centres not stated) [Nateglinide]", "percentage of GFP+": "46.5%"}
{"smiles": "O=C(c1ccccc1)c1ccc2n1CCC2C(=O)O", "note": "(configuration not stated) [Ketorolac]", "percentage of GFP+": "38.6%"}
